Screens as filed in PubChem BioAssay.
Only some compounds are listed: those with a hit (about 18% of all), similar ones and a draw of the others.
RORg inh: ROR gamma (mouse) transcription inhibition; 310,000 compounds, 5.4% hits; AID 2551; Drosophila S2 Gal4-RORgamma UAS-luciferase reporter, 20 h; Potency, µM (doses to about 53.6 µM), hits mostly inhibitors; P51450; note: nearly all actives have a fitted effect of over 60% in size
Target sequence (P51450 whole entry, looked up, the tested form may be a part): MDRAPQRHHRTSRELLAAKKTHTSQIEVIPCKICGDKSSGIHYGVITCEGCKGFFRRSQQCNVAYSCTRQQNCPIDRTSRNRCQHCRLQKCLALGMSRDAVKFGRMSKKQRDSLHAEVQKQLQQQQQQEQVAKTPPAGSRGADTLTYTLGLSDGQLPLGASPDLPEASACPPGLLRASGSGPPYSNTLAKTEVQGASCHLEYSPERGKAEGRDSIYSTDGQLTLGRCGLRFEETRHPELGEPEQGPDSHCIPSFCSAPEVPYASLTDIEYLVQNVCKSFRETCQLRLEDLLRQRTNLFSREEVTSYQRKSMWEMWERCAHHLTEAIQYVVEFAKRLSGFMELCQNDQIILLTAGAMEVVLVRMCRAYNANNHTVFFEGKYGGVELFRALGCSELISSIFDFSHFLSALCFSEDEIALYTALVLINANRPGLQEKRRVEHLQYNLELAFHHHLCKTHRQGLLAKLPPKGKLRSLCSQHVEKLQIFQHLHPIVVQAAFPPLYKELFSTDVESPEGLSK
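Read-out: Photinus luciferase luminescence; inhibitors lower reporter signal. Insect Schneider cells with Gal4-ROR gamma fusion under metallothionein promoter, UAS reporter; 700 uM final copper sulfate induction, 20 hr, ambient temperature.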
Gal4-VP16 FLuc: Gal4-VP16 reporter inhibition counter-screen; 310,000 compounds, 3.5% hits; Drosophila S2 Gal4-VP16 UAS-luciferase, luminescence, 20 h; AID 2546; Potency, µM (top dose mostly 53.6 µM), most hits filed as inhibitors;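 note: Gal4-VP16 expression switched on by copper sulfate through the metallothionein promoter; nearly all actives have a fitted effect of over 50% in size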
IL-1B inflam inh: inhibitors of inflammasome signaling (IL-1 beta secretion); THP-1 LPS/ATP IL-1B secretion, AlphaLISA, 16 h; stronger effect = lower value; activity change, % at 57.5 µM; 360,000 compounds, 4.7% hits; in the data active = activity change below about -50%; inconclusive = mostly about -30% to -49%
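THP-1 cells pretreated 1 hr with compounds (up to 57.5 uM final), then stimulated with LPS (250 ng/mL final) plus ATP (1.25 mM final); secreted IL-1B measured by AlphaLISA after 16 hr, decreased signal indicating inhibition.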
LDHA block: LDHA (human) enzyme inhibition. P00338. purified LDHA, NADH/diaphorase-resazurin fluorescence; stronger effect = lower value. activity change, % (values are at about 110 or 230 µM). 480,000 compounds, 0.15% hits; in the data active = activity change below about -30%; inconclusive = mostly about -25% to -30%
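Remaining NADH was detected by diaphorase (0.133 mg/mL) converting 37 µM resazurin to fluorescent resorufin, read at 0 and 20 minutes. The preceding 5-minute room-temperature reaction used 2 nM LDHA, 0.2 mM sodium pyruvate and 0.06 mM NADH at pH 7.4.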
TDP1 cell noCPT: qHTS for Inhibitors of human tyrosyl-DNA phosphodiesterase 1 (TDP1): qHTS in cells in absence of CPT; DT40 Tdp1-/- hTDP1 cells, no CPT, ATP luminescence, 48 h; Potency, µM (titrated, usually from 46.2 µM), actives largely listed as inhibitors; 420,000 compounds, 15% hits; AID 686978, 2013; note: nearly all actives have a fitted effect of over 55% in size
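Growth kinetics read by CellTiter-Glo luminescence after ≥48 hr at 37 °C. Cells: DT40 Tdp1-/- stably carrying human TDP1, 400 per well, compound exposure in the absence of CPT (DMSO vehicle).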
DT40 TDP1 CPT: DT40-hTDP1 cell growth loss with CPT. 420,000 compounds, 12% hits. AID 686979. Potency, µM (titrated, usually from 46.2 µM), usual class: inhibitors. chicken DT40 Tdp1-/-;hTDP1 cells + 20 nM CPT, ATP luminescence, 48 h; note: nearly all actives have a fitted effect of over 55% in size
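Cell growth measured by CellTiter-Glo luminescence after a minimum 48 h, 37 C compound exposure with 20 nM CPT in Tdp1-knockout DT40 cells stably expressing hTDP1, seeded 400/well; qHTS titration format.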
A number is an active result; i = inactive; ? = inconclusive; nt = no result given; [ ] = another dose, or the depositor's remark. Unless noted, calls come from the whole dose curve; as a rule, active = well fitted curve in the direction sought with a large enough effect; inconclusive = small, poorly fitted or top-dose-only effect, or another doubt; inactive = no such curve, though single readings can be large; an effect the other way counts as inactive or inconclusive.

SMILES	RORg inh	Gal4-VP16 FLuc	IL-1B inflam inh	LDHA block	TDP1 cell noCPT	DT40 TDP1 CPT
CCS(=O)(=O)CCSc1nc(-c2ccc(Br)cc2)cc(-c2ccccc2)c1C#N	nt	nt	nt	i	i	i
COc1ccc(-c2csc(NC(=O)c3ccc(S(=O)(=O)N4CCc5ccccc5C4)cc3)n2)cc1	i	i	i	i	?	i
CC(=O)c1ccc(N2CCN(C(=O)C3CCN(S(=O)(=O)Cc4ccccc4)CC3)CC2)cc1	i	i	i	i	?	i
O=C(c1cc2cc(Br)ccc2o1)c1ccc(F)cc1F	nt	nt	nt	i	nt	nt
CCn1c(SCc2ccc(C#N)cc2)nnc1-c1ccc(S(=O)(=O)N2CCCCC2)cc1	i	i	i	i	?	15µM
O=C(N/N=C\c1ccc(-c2ccccc2[N+](=O)[O-])o1)C1COc2ccccc2O1 (stereo not given)	?	?	i	i	i	i
CNc1ncnc2ccc(-c3cccc(OC)c3)cc12	i	i	nt	nt	23.1µM	16.4µM
COc1ccc2c(-c3ccc(OCCN4CCCCC4)cc3)c(-c3ccccc3OC)sc2c1	nt	nt	i	i	14.6µM	i
Cc1cccc(Cn2c(SCc3ccc(C(=O)NCc4ccccc4F)cc3)nc3cccnc32)c1	nt	nt	nt	i	21µM	?
COc1ccc(CCN2CN(S(=O)(=O)c3ccccc3)c3nc4ccccc4nc32)cc1OC	i	i	i	i	18.4µM	20.6µM
Clc1cccc(-c2cc3nc4c(c(NCc5ccco5)n3n2)CCCC4)c1	?	i	-96	i	11µM	21µM
COc1cc(-c2cc(C)c3c(OC)ccc(OC)c3n2)cc2c1OCCN(C(=O)Cn1nc(C)cc1C)C2	nt	nt	nt	nt	i	i[9.04 µM]
CC(=O)N1CCN(C(=O)c2cc(C)nc3ccccc23)CC1	i	i	i	i	?	i
Cc1ccc2nc(NC(=O)CCNS(=O)(=O)c3cccs3)sc2c1	?	i	?	i	?	?
Fc1ccc(-c2csc(-c3ccsc3)n2)cc1F	nt	nt	nt	i	nt	nt
COc1cc(/C=C/c2ccc3cccc(O)c3n2)cc(OC)c1OC	?	?	-102.2	i	?	?
O=c1oc2ccccc2c(NC2CCCCC2)c1NS(=O)(=O)c1ccccc1Cl	nt	nt	nt	i	nt	nt
COc1ccc(-n2c(C)c([N+](=O)[O-])c3ccc(O)c(CN4CCCCC4)c32)cc1	i	i	-68	i	?	16µM
CN(C)CCCNc1c2ccccc2nc2ccccc12	i	?	-103	i	2.6µM	2.9µM
N#Cc1ccc(-c2nc3c4ccccc4ccn3c2Cc2cccc(Cl)c2)cc1	nt	nt	i	i	18µM	16µM
Cc1ccccc1/C=N/NC(=O)c1ccccc1C	nt	nt	nt	i	nt	nt
CC1=C(C(=O)N(C(C)C)C(C)C)CC(CC(=O)NCCN2CCOCC2)C(=O)N1Cc1ccc(C(C)(C)C)cc1 (stereo not given)	nt	nt	?	i	18µM	?
Cc1ccc(C)n1-c1cccc(S(=O)(=O)N2CCOCC2)c1	i	i[10 µM]	?	i	?	i
Cc1cccc(NC(=O)C2CCCN(c3nnc(-n4c(C)ccc4C)s3)C2)c1C (stereo not given)	nt	nt	nt	i	15µM	15µM
O=C(NC1CCCC1)C(=O)c1ccc2c(c1)CCC2	nt	nt	nt	i	nt	nt
SMILES	RORg inh	Gal4-VP16 FLuc	IL-1B inflam inh	LDHA block	TDP1 cell noCPT	DT40 TDP1 CPT
CCNC(=O)C(C)NC(=O)c1cc2ccccc2oc1=O (stereo not given)	nt	nt	nt	i	nt	nt
O=C(NNc1nc2ccccc2s1)Nc1ccccc1	?	i	i	i	i	i
CN(CCOc1ccc(Cl)cc1)c1ccc(S(=O)(=O)N2CCCCC2)cn1	i	i	i	i	23µM	18µM
CCn1ccnc1CN1CCc2c([nH]c3ccccc23)C1CC(C)C (stereo not given)	3.2µM	7.9µM	i	i	16µM	?
Cc1c(-c2ccccc2)c(=O)oc2cc(OS(C)(=O)=O)ccc12	nt	nt	nt	i	nt	nt
CCOc1ccc(-n2c(SCC(=O)Nc3ccccc3OC)nc3c(oc4ccccc43)c2=O)cc1	nt	nt	nt	i	?	?
O=C(O)c1nnn(-c2cccc(Br)c2)c1C(F)(F)F	nt	nt	nt	i	nt	nt
CC(C)c1nnc2ccc(N3CCC(C(=O)Nc4ccccc4N4CCCC4)CC3)nn12	nt	nt	nt	i	nt	nt
O=C(NCc1ccccn1)c1cc(S(=O)(=O)C2CCS(=O)(=O)C2)ccc1F (stereo not given)	nt	nt	nt	i	nt	nt
CC(/C=N/NC(=O)Cn1cnc2ccccc21)=C\c1ccccc1	?	i	i	i	?	23µM
O=C(C1=C(O)C(=O)N(c2nc3ccc(Cl)cc3s2)C1c1ccco1)c1ccco1 (stereo not given)	nt	nt	i	i	2.3µM	?
Cc1ccc(OCCNC(=O)c2cccc(S(=O)(=O)NCc3ccccc3)c2)cc1	nt	nt	i	i	4.61µM	4.11µM
Cc1nn(C)c2sc(C(=O)N3CCN(S(=O)(=O)c4ccc(F)cc4F)CC3)cc12	nt	nt	nt	i	nt	nt
CCOC(=O)CCNC(=O)c1cc(F)ccc1Br	nt	nt	nt	i	nt	nt
CN(C)S(=O)(=O)c1cccc(NC(=O)c2ccc3c(c2)OCCO3)c1	nt	nt	i	i	15µM	15µM
COC(=O)c1ccc(N2C(c3cccc(OC)c3)=Cc3ccc(F)cc3C2c2c(C)[nH]c3ccccc23)cc1 (stereo not given)	nt	nt	i	i	?	23µM
Cc1ccccc1CNC(=O)Cn1nc(C)c2nn(-c3ccc(Cl)cc3)c(C)c2c1=O	nt	nt	nt	i	?	?
Cc1ccc(C(=O)CCC(=O)N2CCN(C/C=C/c3ccccc3)CC2)cc1	nt	nt	i	i	21µM	?
Cc1ccc(C(=O)N(Cc2ccccn2)C2CC2)s1	nt	nt	nt	i	nt	nt
O=C(Cc1cccs1)NNC(=S)NCc1ccco1	14.1µM	i	i	i	i	i
CCN(CC)c1ncc(C=O)s1	nt	nt	nt	i	nt	nt
Cc1cc(C(=O)OC(C(=O)Nc2cccc(C(F)(F)F)c2)c2ccccc2)c(C)o1 (stereo not given)	i	?	i	i	21µM	?
C=C1CCC[C@]2(C)C[C@H]3OC(=O)C(CN4CCOCC4)[C@H]3C[C@@H]12 (stereo not given in full)	i	i	-74	i	?	?
CCCCN(C)C(=O)Cn1c(=O)n(Cc2ccc3c(c2)OCO3)c(=O)c2sccc21	nt	nt	nt	i	nt	nt
O=c1c2ccccc2nc2sc3ccccc3n12	?	i	i	i	13µM	?
SMILES	RORg inh	Gal4-VP16 FLuc	IL-1B inflam inh	LDHA block	TDP1 cell noCPT	DT40 TDP1 CPT
CCONC(=O)Cc1ccccc1C	nt	nt	nt	i	nt	nt
CCOc1ccc(C(=O)/C=C/c2ccccc2O)cc1	nt	nt	nt	i	nt	nt
O=C(NCC1CC1)c1onc(CSc2nc3ccccc3[nH]2)c1C(=O)NCC1CC1	i	i	i	i	?	20.6µM
Cc1cc(Oc2ccc(-c3ccccc3)cc2)n2ncnc2n1	i	i	?	i	i	18.4µM
CCOC(=O)c1sc(N)c(C(N)=O)c1C	i	i	i	i	i	i
COC(=O)Cn1c(=NC(=O)C2COc3ccccc3O2)sc2cc(S(N)(=O)=O)ccc21 (stereo not given)	i	i	-52	i	18µM	?
